In publication PMC5540273 (PLoS ONE, 2017):

These compounds were tested on TTK. Conditions: concentration: 1 μM, replicates: in singlicate; n = 1.
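Further: KINOMEscan kinase panel screen.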

| SMILES | %Inh |
| --- | --- |
| Cn1cc(-c2cnc(N)c3c(-c4ccc5c(c4)CCN5C(=O)Cc4ccccc4)csc23)cn1 [GSK2593074] | 7% |
| CN(C)CCNS(=O)(=O)c1ccc(-c2ccnc3[nH]ccc23)cc1 [GSK977620] | 50% |
| O=C(Nc1n[nH]c2nc(-c3cccc(O)c3)ccc12)C1CC1 [SB-711805] | 14% |
| Nc1cccc(-c2ccc3c(N)n[nH]c3c2)c1 [GSK2193613] | 21% |
| Cl.O=C(Nc1ccc(Oc2ccc3[nH]c(NC(=O)c4ccco4)nc3c2)cc1)Nc1cc(C(F)(F)F)ccc1F [GW683134] | 0% |
| COc1cccc2c(-c3ccncc3)c(-c3ccc(F)cc3)nn12 [GW468513] | 0% |
| COc1cc(Nc2ccnc3cc(-c4ccncc4)ccc23)cc(OC)c1OC.Cl [GW494610] | 0% |
| O=C(O)C(F)(F)F.O=c1[nH]ccc2nc(N[C@@H]3CCNC3)nc(Nc3ccc4c(c3)S(=O)(=O)CC4)c12 [GSK2181306] | 85% |
| Cl.N#CCc1ccc(Nc2nccc(Nc3ccc(Oc4ccccc4)cc3)n2)cc1 [GW639905] | 11% |
| Cc1ccc(O)cc1Nc1ccnc2cc(-c3ccc(CN4CCCCC4)o3)ccc12 [GW557777] | 0% |
| Cl.Cl.NC(CNC(=O)c1cc(Br)c(-c2ccnc3[nH]ccc23)s1)c1ccccc1 (centres unmarked) [GSK1322949] | 38% |
| CN(c1ccc2c(c1)nc(NCc1ccccc1)n2C)c1ccnc(Nc2ccc(CS(C)(=O)=O)cc2)n1.Cl [GW811603] | 16% |
| Cc1ccc(O)cc1Nc1ccnc2ccc(C(C)(C)C)cc12 [GW856805] | 17% |
| COC(=O)Nc1nc2ccc(Oc3ccc(NC(=O)Nc4cc(C(F)(F)F)ccc4F)cc3)cc2[nH]1.Cl [GW654607] | 17% |
| Cn1cc(-c2ccc3c(c2)CCN3C(=O)Cc2cc(F)cc(C(F)(F)F)c2)c2c(N)ncnc21 [GSK2635225] | 26% |
| COc1cccc(CC(=O)N2CCc3cc(-c4cn(C)c5ncnc(N)c45)ccc32)c1 [GSK2608899] | 0% |
| N#Cc1cnc2cc(-c3cnc(CNCCN4CCOCC4)s3)ccc2c1Nc1ccc(Oc2ccccc2)cc1 [GW664114] | 0% |
| O=C(Nc1n[nH]c2cc(-c3cccs3)ccc12)C1CC1 [SB-731284] | 10% |
| CN(C)CCOc1ccc(-c2cc(-c3ccc(Cl)c(O)c3)c(-c3ccncc3)[nH]2)cc1.Cl.Cl [SB-684387] | 0% |
| Cc1cccc(Nc2nc(NCCN)ncc2C(N)=O)c1 [GSK1292139] | 36% |
| COC(=O)Nc1nc2cc(Oc3ccc(NC(=O)Nc4cccc(SC)c4)cc3)ccc2[nH]1.Cl [GW697999] | 4% |
| Nc1ncnc2scc(-c3ccc(NC(=O)Cc4cc(F)ccc4F)cc3)c12.O=C(O)C(F)(F)F [SB-731254-M] | 0% |
| CC(C)c1nc(-c2ccc(F)c(NS(=O)(=O)c3c(F)cccc3F)c2)c(-c2ccnc(Nc3ccc(N4CCOCC4)nc3)n2)s1 [GSK1804250] | 52% |
| NCCC(NC(=O)c1cc(Br)c(-c2ccnc3[nH]ccc23)s1)c1ccccc1.O=C(O)C(F)(F)F.O=C(O)C(F)(F)F (centres unmarked) [GSK1307810] | 25% |
| COc1ccc(NC(=O)c2ccoc2)cc1-c1ccc(C(=O)NCC2CC2)cc1 [GW810437] | 0% |

These compounds were tested on TXK. Conditions: concentration: 1 μM, replicates: in singlicate; n = 1.

| SMILES | %Inh |
| --- | --- |
| CCn1c(-c2nonc2N)nc2c(-c3ccccc3)ncc(OCCCN)c21.O=C(O)C(F)(F)F.O=C(O)C(F)(F)F [GSK260205] | 0% |
| Cc1ccc(-c2ccc3occ(-c4ccc(S(C)=O)cc4)c3c2)nn1 (centres unmarked) | 2% |
| Cn1cc(-c2ccc3c(c2)CCN3C(=O)Cc2cc(F)cc(F)c2F)c2c(N)ncnc21 [GSK2634140] | 13% |
| COc1ccc(C)c(Nc2ccnc(Nc3ccc(-c4cnc[nH]4)cc3)n2)c1.Cl [GW784041] | 15% |
| c1ccc(Oc2ccc(Nc3ccnc4cc(-c5ccc(CN6CCCCC6)o5)ccc34)cc2)nc1 [GW567143] | 0% |
| CN(c1ccc(F)c(NC(=O)c2cccc(OC(C)(C)C#N)c2Cl)c1)c1ccc2nc(NC(=O)C3CC3)sc2n1 | 5% |
| COc1cc(Nc2nccc(N3CCC(NS(=O)(=O)c4ccc(NC(C)=O)cc4)CC3)n2)cc(OC)c1OC [GSK1379825] | 51% |
| Cc1ccc(C)c(NC(=O)Nc2ccc(C)c(-c3ccc(C(=O)Nc4ccncc4)cc3)c2)c1 [GSK1398473] | 25% |
| CCNc1nccc(-c2c(-c3ccc(F)cc3)ncn2C2CCN(C)CC2)n1 | 0% |
| Cc1ccc(NC(=O)c2cccc(N3CCCCC3)c2)cc1-c1ccc(C(=O)NCC2CC2)cc1 [GSK1917008] | 7% |
| Cl.Cl.NCC(NC(=O)c1cc(-c2cccnc2)c(-c2ccnc3[nH]ccc23)s1)c1ccccc1 (centres unmarked) [GSK1323434] | 0% |
| COc1cccc(-c2nc(-c3ccccc3)[nH]c2-c2ccncc2)c1 [SB-610250] | 14% |
| Cn1cc(-c2cnc(N)c3c(-c4ccc5c(c4)CCN5C(=O)Cc4ccccc4)csc23)cn1 [GSK2593074] | 9% |
| CN(C)CCNS(=O)(=O)c1ccc(-c2ccnc3[nH]ccc23)cc1 [GSK977620] | 91% |
| O=C(Nc1n[nH]c2nc(-c3cccc(O)c3)ccc12)C1CC1 [SB-711805] | 0% |
| Nc1cccc(-c2ccc3c(N)n[nH]c3c2)c1 [GSK2193613] | 3% |
| Cl.O=C(Nc1ccc(Oc2ccc3[nH]c(NC(=O)c4ccco4)nc3c2)cc1)Nc1cc(C(F)(F)F)ccc1F [GW683134] | 16% |
| COc1cccc2c(-c3ccncc3)c(-c3ccc(F)cc3)nn12 [GW468513] | 6% |
| COc1cc(Nc2ccnc3cc(-c4ccncc4)ccc23)cc(OC)c1OC.Cl [GW494610] | 92.8% |

| SMILES | %Inh |
| --- | --- |
| O=C(O)C(F)(F)F.O=c1[nH]ccc2nc(N[C@@H]3CCNC3)nc(Nc3ccc4c(c3)S(=O)(=O)CC4)c12 [GSK2181306] | 26% |
| Cl.N#CCc1ccc(Nc2nccc(Nc3ccc(Oc4ccccc4)cc3)n2)cc1 [GW639905] | 36% |
| Cc1ccc(O)cc1Nc1ccnc2cc(-c3ccc(CN4CCCCC4)o3)ccc12 [GW557777] | 98.3% |
| Cl.Cl.NC(CNC(=O)c1cc(Br)c(-c2ccnc3[nH]ccc23)s1)c1ccccc1 (centres unmarked) [GSK1322949] | 0% |
| CN(c1ccc2c(c1)nc(NCc1ccccc1)n2C)c1ccnc(Nc2ccc(CS(C)(=O)=O)cc2)n1.Cl [GW811603] | 78% |
| Cc1ccc(O)cc1Nc1ccnc2ccc(C(C)(C)C)cc12 [GW856805] | 98.9% |
| COC(=O)Nc1nc2ccc(Oc3ccc(NC(=O)Nc4cc(C(F)(F)F)ccc4F)cc3)cc2[nH]1.Cl [GW654607] | 0% |
| Cn1cc(-c2ccc3c(c2)CCN3C(=O)Cc2cc(F)cc(C(F)(F)F)c2)c2c(N)ncnc21 [GSK2635225] | 0% |
| COc1cccc(CC(=O)N2CCc3cc(-c4cn(C)c5ncnc(N)c45)ccc32)c1 [GSK2608899] | 0% |
| N#Cc1cnc2cc(-c3cnc(CNCCN4CCOCC4)s3)ccc2c1Nc1ccc(Oc2ccccc2)cc1 [GW664114] | 71% |
| O=C(Nc1n[nH]c2cc(-c3cccs3)ccc12)C1CC1 [SB-731284] | 0% |
| CN(C)CCOc1ccc(-c2cc(-c3ccc(Cl)c(O)c3)c(-c3ccncc3)[nH]2)cc1.Cl.Cl [SB-684387] | 56% |
| Cc1cccc(Nc2nc(NCCN)ncc2C(N)=O)c1 [GSK1292139] | 11% |
| COC(=O)Nc1nc2cc(Oc3ccc(NC(=O)Nc4cccc(SC)c4)cc3)ccc2[nH]1.Cl [GW697999] | 0% |
| Nc1ncnc2scc(-c3ccc(NC(=O)Cc4cc(F)ccc4F)cc3)c12.O=C(O)C(F)(F)F [SB-731254-M] | 8% |
| CC(C)c1nc(-c2ccc(F)c(NS(=O)(=O)c3c(F)cccc3F)c2)c(-c2ccnc(Nc3ccc(N4CCOCC4)nc3)n2)s1 [GSK1804250] | 85% |
| NCCC(NC(=O)c1cc(Br)c(-c2ccnc3[nH]ccc23)s1)c1ccccc1.O=C(O)C(F)(F)F.O=C(O)C(F)(F)F (centres unmarked) [GSK1307810] | 0% |
| COc1ccc(NC(=O)c2ccoc2)cc1-c1ccc(C(=O)NCC2CC2)cc1 [GW810437] | 0% |
